Experimental data from the supplement of paper PMC3414501.
Counter-ions that a name gives are not always drawn. Values without a mark were called inactive.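 How the source made its calls: active = HIS4 sensitivity z-score above 5 vs DMSO controls; inactive = score 5 or below.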

What follows are molecules tested on S. cerevisiae NKY1551 his4x/his4B, sporulating (assay: HIS4 meiotic recombination assay sensitivity score (z-score vs DMSO controls); higher = stronger inhibition of sporulation/recombination, active = hit call of the paper). Settings: stock concentration (mM, diluted 1:100): 7.7.
Procedure: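 NIH Clinical Collection compounds were added 1:100 from stock (about 100 µM final) to S. cerevisiae. Growth: average doubling time (AvgG) over 24 h of BY4741 (wild-type) or AD1-9 (drug-efflux-pump deficient) in rich media. HIS4: the his4x/his4B heteroallelic recombination reporter strain (SK1) was sporulated 5 h with compound at 30°C, then colony density was read on -his plates after 48 h. Sensitivity score = (compound − mean of 8 DMSO controls)/SD of DMSO controls. Hit cutoffs are >2 for growth and >5 for sporulation.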

Structure (SMILES)	HIS4 meiotic recombination assay sensitivity score
CCC(COC(=O)c1cc(OC)c(OC)c(OC)c1)(c1ccccc1)N(C)C (stereo not drawn) [Trimebutine maleate]	-1.28

Same assay, conditions: stock concentration (mM, diluted 1:100): 8.2

Structure (SMILES)	HIS4 meiotic recombination assay sensitivity score
COc1ccc2c(c1)[C@]13CCCC[C@@H]1[C@H](C2)N(C)CC3 [Dextromethorphan hydrobromide]	5.52 (active)

Same assay, conditions: stock concentration (mM, diluted 1:100): 8.6

Structure (SMILES)	HIS4 meiotic recombination assay sensitivity score
CCOC(=O)C1(c2ccccc2)CCN(CCC(C#N)(c2ccccc2)c2ccccc2)CC1 [Diphenoxylate]	0.41

Same assay, conditions: stock concentration (mM, diluted 1:100): 9.7

Structure (SMILES)	HIS4 meiotic recombination assay sensitivity score
CN1CCC(c2ccc(F)cc2)C(COc2ccc3c(c2)OCO3)C1 (stereo not drawn) [Methyl paroxetine]	10.7 (active)

Same assay, conditions: stock concentration (mM, diluted 1:100): 9.8

Structure (SMILES)	HIS4 meiotic recombination assay sensitivity score
CN1CC[C@]2(c3cccc(O)c3)Cc3nc4ccccc4cc3C[C@H]2C1	0.28

Same assay, conditions: stock concentration (mM, diluted 1:100): 10

Structure (SMILES)	HIS4 meiotic recombination assay sensitivity score
O=C(O)C(Cl)Cl [Dichloroacetic acid]	-0.62
C#CCN(C)[C@H](C)Cc1ccccc1 [Selegiline]	0.06
CNCC(O)c1ccc(O)cc1 (stereo not drawn) [Synephrine]	-1.28
Oc1ccc2c3c1O[C@H]1[C@@H](O)CC[C@@]4(O)[C@@H](C2)N(CC2CCC2)CC[C@]314 [Nalbuphine]	-0.56
CC(O)(CS(=O)(=O)c1ccc(F)cc1)C(=O)Nc1ccc(C#N)c(C(F)(F)F)c1 (stereo not drawn) [Bicalutamide]	-0.62
CN1C(=O)COc2c(C(=O)NC3CN4CCC3CC4)cc(Cl)cc21 (stereo not drawn) [Azasetron]	1.08
CNC1CC(c2ccc(Cl)c(Cl)c2)c2ccccc21 (stereo not drawn) [Indatraline]	-0.83
CC[C@]1(O)CC[C@H]2[C@@H]3CCC4=CCCC[C@@H]4[C@H]3CC[C@@]21C [Ethylestrenol]	1.02
CCCCC/C=C\C/C=C\C/C=C\C/C=C\CCCC(=O)Nc1ccc(O)cc1	-0.8
CCCN1C[C@H](CSC)C[C@@H]2c3cccc4[nH]cc(c34)C[C@H]21 [Pergolide mesylate]	-0.45
NC(=O)C[S+]([O-])C(c1ccccc1)c1ccccc1 (stereo not drawn) [Modafinil]	-0.33
N=C(NCc1ccc(Cl)cc1)SCCCc1c[nH]cn1 [Clobenpropit]	-0.07
Cc1nnc2n1-c1ccc(Cl)cc1C(c1ccccc1)=NC2 [Alprazolam]	1.57
C[C@]12CC[C@H](O)CC1=CC[C@@H]1[C@@H]2CC[C@]2(C)C(=O)CC[C@@H]12 [Dehydroepiandrosterone]	3.07
COC(=O)N1CCN(C(=O)Cc2ccc(Cl)c(Cl)c2)C(CN2CCCC2)C1 (stereo not drawn)	-0.89
COc1ccc(CCN)cc1OC [Homoveratrylamine]	-1.74
COc1cc2c(cc1OC)[C@@]13CCN4CC5=CCO[C@H]6CC(=O)N2[C@H]1[C@H]6[C@H]5C[C@H]43 [Brucine]	0.05
c1cncc([C@@H]2CCCN2)c1 [Nornicotine]	-1.18
C[C@]12CCC(=O)C=C1CC[C@@H]1[C@@H]2CC[C@@]2(C)[C@H]1CC[C@]2(C)O [Methyltestosterone]	2.7
Oc1ccc2c3c1O[C@H]1c4[nH]c5ccccc5c4C[C@@]4(O)[C@@H](C2)N(CC2CC2)CC[C@]314 [Naltrindole]	-0.51
OC1CCCCC1N1CCC(c2ccccc2)CC1 (stereo not drawn) [Vesamicol hydrochloride]	-0.31
Oc1cc2c(cc1O)[C@H]1c3ccccc3CN[C@@H]1CC2	2.29

Same assay, conditions: stock concentration (mM, diluted 1:100): 10.1

Structure (SMILES)	HIS4 meiotic recombination assay sensitivity score
C[C@]12CC[C@H](O)CC1=CC[C@@H]1[C@@H]2CC[C@@]2(C)[C@H]1CC[C@]2(C)O [Methylandrostenediol]	-1.02
CC[C@@H](C(N)=O)N1CCCC1=O [Levetiracetam]	-0.77
C[C@]12C/C(=C/O)C(=O)C[C@@H]1CC[C@@H]1[C@@H]2CC[C@@]2(C)[C@H]1CC[C@]2(C)O [Oxymetholone]	8.48 (active)
COc1ccc2[nH]cc(C3=CCNCC3)c2c1	3.92
NC(=O)OCCCc1ccccc1 [Phenprobamate]	0.5
C=C(C)CN1CC[C@]23c4c5ccc(O)c4O[C@H]2c2[nH]c4ccccc4c2C[C@@]3(O)C1C5	3.9
